# Laboratory results as given in PubChem BioAssay (NCATS).
# Inconclusive results are not listed. Where a call stands in place of a potency, no number is given. Activity calls are given as the source filed them. Calls come from the whole dose curve; as a rule, active = well fitted inhibition curve with a large enough effect; inconclusive = small, poorly fitted or top-dose-only effect; inactive = no such curve, though single readings can be large or run the other way. Residues, ends and D or L forms follow the SMILES beside them. *: point of attachment. Cbz = O=C(OCc1ccccc1)*
# Molecular target: Thioredoxin reductase 1, cytoplasmic (Rattus norvegicus) (UniProt O89049)
# Assay: qHTS Assay for Inhibitors of Mammalian Selenoprotein Thioredoxin Reductase 1 (TrxR1) (AID 488773); note: nearly all actives have a fitted effect of over 40% in size
# Settings: purified TrxR1 enzyme activity; Potency: inhibition; series mostly up to 57.1 µM
# From the text: The selenoprotein thioredoxin reductase (TrxR; EC 1.8.1.9) is a FAD containing homodimeric pyridine nucleotide-disulfide oxidoreductase with many cellular roles. Together with NADPH and its prime substrate thioredoxin (Trx), the enzyme forms the core of the Trx system. The mammalian Trx system exerts a wide spectrum of functions including redox regulation, antioxidant defense, regulation of transcription factors as well as support of cell growth and replication. Many of these functions involve the reduction of Trx, which may subsequently reduce a number of different substrates including ribonucleotide reductase, peroxiredoxins or NFkB. Mammalian TrxR itself also has a broad substrate specificity, reducing both protein and non-protein substrates, including low molecular weight compounds such as dehydroascorbate, lipoic acid, ubiquinone, and juglone. In addition, several drugs in clinical use for anticancer treatment are indeed known to target TrxR1.
# This BioAssay is a validation of an NADPH fluorescence-based, dual-purpose qHTS rTrxR1 assay designed to find potential inhibitors and substrates of rTrxR1. For this particular BioAssay, actives are potential inhibitors. See related BioAssay for substrate data deposition.
# Assay protocol: 2 uL of reagents (buffer in column 4 as negative control and 90 nM rTrxR1 in columns 1-3 and 5-48) were dispensed into Greiner black solid-bottom 1,536-well assay plates, followed by 1 uL of NADPH (400 uM final concentration) to each well. The plates were centrifuged at 1000 rpm for 15 seconds and subsequently incubated for 5 min at room temperature (~22 deg C) to allow for rTrxR1 reduction. Compounds (23 nL) were then transferred via Kalypsys pin tool equipped with 1536-pin array (10 nL slotted pins, V&P Scientific, San Diego, CA). In addition, a duplicate 2-fold serial dilution of the control compounds auranofin, a known gold-based TrxR1 inhibitor, and juglone (5-hydroxy-1,4-naphthoquinone), a natural TrxR1 substrate, were pin-transferred to columns 2 and 3, respectively. After incubation for 15 min at room temperature (~22 deg C), 1 uL of selenite (400 uM final concentration) were dispensed to each well. The plate was immediately transferred to a ViewLux high-throughput CCD imager (PerkinElmer), wherein kinetic measurements of NADPH fluorescence (Ex 340 nm, Em 450 nm) were acquired (8 minute kinetic read, see Table 1). Read 1 was utilized to assess the capacity of a compound to serve as an rTrxR1 substrate, i.e. a decrease in NADPH fluorescence compared to the no-compound background is an indication of a substrate behavior for that particular compound. For inhibitory activity of a compound, delta values, computed as the difference in fluorescence intensity between the first and last reads of an 8-minute time kinetic window, were used. All reagents were diluted in an assay buffer consisting of 50 mM Tris-HCl, pH 7.5, 2 mM EDTA, and 0.01% Tween-20.
# Throughout the screen, reagent bottle and all liquid lines were made light-tight to minimize reagent degradation. All screening operations were performed on a fully integrated robotic system (Kalypsys, San Diego, CA) containing one RX-130 and two RX-90 anthropomorphic robotic arms (Staubli, Duncan, SC). Library plates were screened starting from the lowest and proceeding to the highest concentration, and a 'double-pinning' step of the highest concentration was required to access higher concentrations of compounds. Vehicle-only plates, with DMSO being pin-transferred to the columns 5-48, were inserted uniformly at the beginning and the end of each library in order to monitor and record any shifts in the background, which can be affected by reagent dispensers or loss in enzyme activity over time. Screening data were corrected, normalized, and concentration-effect relationships were derived by using publicly-available curve fitting algorithms developed in-house (http://ncgc.nih.gov/pub/openhts).
# Chain of Thioredoxin reductase 1, cytoplasmic (Rattus norvegicus) (O89049 whole entry, looked up): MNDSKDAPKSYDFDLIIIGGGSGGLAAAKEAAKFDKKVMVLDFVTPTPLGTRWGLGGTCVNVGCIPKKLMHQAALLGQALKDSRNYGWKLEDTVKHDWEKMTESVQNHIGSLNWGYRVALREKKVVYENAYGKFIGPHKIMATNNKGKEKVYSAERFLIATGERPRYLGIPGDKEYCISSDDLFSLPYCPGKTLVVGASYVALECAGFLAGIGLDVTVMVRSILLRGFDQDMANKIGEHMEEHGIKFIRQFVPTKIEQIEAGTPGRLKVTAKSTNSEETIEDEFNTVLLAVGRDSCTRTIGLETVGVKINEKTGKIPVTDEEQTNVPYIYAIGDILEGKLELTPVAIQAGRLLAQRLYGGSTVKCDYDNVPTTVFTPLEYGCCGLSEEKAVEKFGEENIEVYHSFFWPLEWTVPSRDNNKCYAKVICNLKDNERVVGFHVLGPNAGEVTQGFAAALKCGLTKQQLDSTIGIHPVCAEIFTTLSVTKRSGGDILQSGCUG
row,Structure (SMILES),Potency
1,O=c1cc(-c2ccccc2)[nH]c2nc(Cl)ccc12,inactive
2,NCCCCN,inactive
3,CC(C)[C@H](NC(=O)OCc1ccccc1)C(=O)N[C@H](C=O)Cc1ccccc1 (Cbz-Val-Phe-aldehyde),inactive
4,CC(C)(CO)Cc1cc(C(C)(C)C)c(O)c(C(C)(C)C)c1,inactive
5,OC[C@H]1O[C@@H](n2cnc3cncnc32)[C@H](O)[C@@H]1O,inactive
6,OCC1NCC(O)C(O)C1O (stereo not given),inactive
7,Cc1cccc(C2CN(C)CCc3c2cc(O)c(O)c3Cl)c1 (stereo not given),inactive
8,N#CC(=C(\N)Sc1ccccc1N)/C(C#N)=C(/N)Sc1ccccc1N,inactive
9,CCSC(=N)N,inactive
10,c1ccc(C(NCCNC(c2ccccc2)c2ccccc2)c2ccccc2)cc1,inactive
11,O=C(O)c1ccccc1Nc1cccc(OCc2ccc3ccccc3n2)c1,inactive
12,NC1CONC1=O (stereo not given),inactive
13,NC(=O)c1ccccc1,inactive
14,Nc1ncnc2c1ncn2C1CCCO1 (stereo not given),inactive
15,Nc1nc2c(cnn2CCc2ccccc2)c2nc(-c3ccco3)nn12,inactive
16,COc1ccccc1N1CCN(CCCNc2c(C)c(=O)n(C)c(=O)n2C)CC1,inactive
17,O=C(O)C1CN(CCCP(=O)(O)O)CCN1 (stereo not given),inactive
18,Fc1ccc(CN(C2=NCCN2)c2c(Cl)cccc2Cl)cc1,inactive
19,CC(=O)SC1CC2=CC(=O)CC[C@]2(C)C2CC[C@@]3(C)C(CC[C@@]34CCC(=O)O4)C12 (stereo not given in full),inactive
20,C[C@@]1(C2CCCC2)Cc2cc(OCC(=O)O)c(Cl)c(Cl)c2C1=O,inactive

row,Structure (SMILES),Potency
1,O=c1onc2cnc3ccccc3n12,inactive
2,O=c1cc(-c2ccccc2F)[nH]c2cc3c(cc12)OCO3,inactive
3,CC1=C(C(=O)O)N2C(=O)[C@@H](NC(=O)C(N)C3=CCC=CC3)[C@H]2SC1 (stereo not given in full),inactive
4,Cc1cc2c(cc1Cl)N(C(=O)Nc1ccnc3ccccc13)CC2,inactive
5,CCCCS(=N)(=O)CC[C@H](N)C(=O)O (stereo not given in full),inactive
6,CCCCCCCCCC(=O)NC(CN1CCOCC1)[C@H](O)c1ccccc1 (stereo not given in full),inactive
7,COc1ccccc1N1CCN(CCN(C(=O)c2ccc(F)cc2)c2ccccn2)CC1,inactive
8,c1ccc(C(NCc2cccnc2)(c2ccccc2)c2ccccc2)cc1,inactive
9,CNc1cc(NS(=O)(=O)c2ccc(N)cc2)nc(NC)n1,inactive
10,CC(C)[C@@H]1CC[C@@H](C)C[C@@H]1P(=O)(c1ccccc1)c1ccccc1,inactive
11,CC(O)C(O)[C@H]1CNc2nc(N)[nH]c(=O)c2N1 (stereo not given in full),inactive
12,COc1cc([C@@H]2c3cc4c(cc3[C@H](O)C3COC(=O)[C@@H]32)OCO4)cc(OC)c1OC (stereo not given in full),inactive
13,COc1ccc(C(=O)NCc2cccnc2)cc1C(=O)NCc1cccnc1,inactive
14,Nc1ncnc2c1ncn2C1CCCC1,inactive
15,CCCCCCC(=O)OC1CC(C)(C)NC(C)(C)C1,inactive
16,COc1cc(CNC(=O)CCCCCCC(C)C)ccc1O,inactive
17,NC(N)=NC(N)=Nc1ccccc1,inactive
18,CCCn1c(=O)c2[nH]c(C3CCCC3)nc2n(CCC)c1=O,inactive
19,O=C(O)/C(=C/c1c(C(=O)O)[nH]c2cc(Cl)cc(Cl)c12)c1ccccc1,inactive
20,CC(=O)C(C)=O,inactive
